In all, about 320,000 compounds went through this assay and about 8,000 (2.5%) were called active. Shown is part of a subset that was picked to be rich in actives. Unmarked numbers belong to inactive results. No stated cut-off is given here; in the data, active means activation above about 47%; inactive means the rest.
Each compound was assayed against Aryl hydrocarbon receptor (Homo sapiens) (UniProt P35869) (assay: AHR activators, primary screen, cell-based, luminescence, luciferase reporter, human (AID 2796;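 further: 0% = vehicle wells and 100% = reference agonist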)). Conditions: AHR-responsive luciferase reporter cells, at 5 µM, active compounds read high.
Aryl hydrocarbon receptor (Homo sapiens), sequence (P35869 whole entry, looked up): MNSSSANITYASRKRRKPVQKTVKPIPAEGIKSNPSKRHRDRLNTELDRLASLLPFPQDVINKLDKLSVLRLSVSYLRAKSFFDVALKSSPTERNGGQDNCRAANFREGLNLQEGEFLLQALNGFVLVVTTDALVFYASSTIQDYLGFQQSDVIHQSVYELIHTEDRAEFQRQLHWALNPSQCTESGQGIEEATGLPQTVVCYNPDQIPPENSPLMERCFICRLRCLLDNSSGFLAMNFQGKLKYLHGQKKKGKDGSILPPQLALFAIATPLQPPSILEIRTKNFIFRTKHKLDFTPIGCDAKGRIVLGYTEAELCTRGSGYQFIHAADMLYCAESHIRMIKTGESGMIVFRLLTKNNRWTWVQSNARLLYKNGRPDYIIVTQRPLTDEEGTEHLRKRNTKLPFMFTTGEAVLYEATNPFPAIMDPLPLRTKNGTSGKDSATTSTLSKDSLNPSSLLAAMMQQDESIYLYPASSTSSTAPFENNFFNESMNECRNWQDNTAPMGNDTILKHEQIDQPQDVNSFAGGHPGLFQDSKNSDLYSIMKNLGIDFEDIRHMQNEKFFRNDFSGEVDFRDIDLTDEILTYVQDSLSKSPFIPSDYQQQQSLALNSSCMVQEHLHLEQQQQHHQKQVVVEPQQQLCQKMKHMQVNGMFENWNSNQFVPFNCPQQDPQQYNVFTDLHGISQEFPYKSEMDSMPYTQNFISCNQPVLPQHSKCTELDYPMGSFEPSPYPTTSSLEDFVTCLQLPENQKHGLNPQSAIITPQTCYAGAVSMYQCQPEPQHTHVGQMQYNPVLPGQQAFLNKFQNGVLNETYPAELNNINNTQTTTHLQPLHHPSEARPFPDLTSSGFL

SMILES | activation
CCC(=O)Nc1ccc2nn(-c3ccc(F)cc3)nc2c1 | 31.9%
Cc1cc(C)cc(NC(=S)NCc2ccc(F)cc2)c1 | 4.28%
Cc1ccc(N2C(=O)N3[C@@H]4c5ccccc5OC[C@@H]4[C@@H](c4ccccc4)[C@@]3(C)C2=O)cc1 | 0.11%
CC1CC(=O)Nc2ccccc2N1C(=O)COc1ccc2cc(Br)ccc2c1 (stereo not drawn) | 2.14%
COc1ccc(Cl)cc1-n1c(=S)sc2c(=O)n(-c3ccc(F)cc3)c(SCC(=O)O)nc21 | 3.11%
Cc1cccc(C)c1NC(=O)CNC(=O)Cc1ccc(Br)cc1 | 5.24%
COc1ccc2cc(C(=O)O)n(CC(=O)c3ccccc3)c2c1 | 18.9%
O=S(=O)(Nc1ncccn1)c1ccc(NS(=O)(=O)c2cccc(Cl)c2Cl)cc1 | 0.76%
O=[N+]([O-])c1ccc(F)cc1Oc1nc(-c2cccnc2)nc2ccccc12 | 62.5% (active)
O=C(Nc1nnc(Cc2ccc(Cl)cc2)s1)c1cccnc1 | 3.47%
FC(F)(F)c1cc(C(F)(F)F)c2ccc(N3CCN(c4ccccc4)CC3)nc2n1 | 3.17%
COc1cc([N+](=O)[O-])ccc1NC(=O)CN1CCCC1 | 4.3%
CN(Cc1ccccc1)C(=O)COC(=O)/C=C/c1ccc2c(c1)OCO2 | 2.59%
Cc1cc2oc(C(=O)Nc3c(C)n(C)n(-c4ccccc4)c3=O)c(C)c2cc1Cl | 81% (active)
O=C(c1snnc1-c1ccccc1)N1CCOCC1 | 2.54%
CCc1cc(C(=O)OC)c(NC(=O)CC2Sc3ccc(C(F)(F)F)cc3NC2=O)s1 (stereo not drawn) | -1.22%
Cc1ccc(C(=O)NNC(=O)c2cc3cc4ccccc4nc3s2)cc1 | 64% (active)
CC(C)C(NC(=O)OCc1ccccc1)C(=O)OCC(=O)N1C(C)CCCC1C (stereo not drawn) | 2.02%
COc1cccc(NC(=O)[C@H](Cc2c[nH]c3ccccc23)NC(=O)[C@@H]2Cc3ccccc3CN2)c1 | 8.95%
NNC(=O)c1oc2nc(-c3ccccc3)cc(-c3ccco3)c2c1N | 76.1% (active)
O=C(CN1C(=O)NC2(CCOc3ccccc32)C1=O)NCc1ccc(F)cc1 (stereo not drawn) | 0.77%
Cn1c(=O)c(Sc2ccc(Cl)cc2)c(O)c2ccccc21 | 6.8%
Cc1c([N+](=O)[O-])c(N)nn1C | 2.61%
CCS(=O)(=O)N1Cc2ccccc2CC1C(=O)Nc1nc2ccc(F)cc2s1 (stereo not drawn) | -3.42%
C=CCNc1ncnc2ccc(Br)cc12 | 0.32%

SMILES | activation
COc1ccc(C)cc1Nc1nc(C)nc2c1oc1ccccc12 | 13.4%
CSc1ncccc1C(=O)Nc1nc2ccc(F)cc2s1 | 79.2% (active)
COc1ccc(C(=O)Nc2cccc(S(C)(=O)=O)c2)cc1 | 67.2% (active)
CN(C)S(=O)(=O)c1ccc(NC(=O)COC(=O)c2n[nH]c3ccccc23)cc1 | 6.56%
Cc1cc(NC(=O)COC(=O)COc2ccc(Cl)cc2C)c([N+](=O)[O-])cc1C | 4.86%
COc1ccc(C2NC(=O)c3ccccc3N2)cc1 (stereo not drawn) | 102% (active)
CN1C(=O)/C(=C\c2cc(Br)cs2)c2ccccc21 | 62.1% (active)
O=C(C[n+]1cc(Br)cc2ccccc21)c1ccc(F)cc1 | 58.6% (active)
Cn1c(SCC(=O)c2ccccc2)ncc(C(=O)Nc2ccc(F)cc2)c1=O | 98.3% (active)
O=C(Nc1cccnc1)c1cc([N+](=O)[O-])ccc1Cl | 0.88%
COc1ccc(Cc2nnc(NC(=O)c3cc(OC)c(OC)c(OC)c3)s2)cc1OC | 0.25%
O=C(c1ccc(-c2ccccc2)cc1)C1CCCN(C(=O)c2cncs2)C1 (stereo not drawn) | 37.6%
CCOC(=O)c1c(C)n(C)c2ccc(OC)c(NC(=O)CN3CCC4(CC3)OCCO4)c12 | 0.77%
Cc1ccc(-c2csc(-c3c[nH]c4ccccc34)n2)cc1 | 74.3% (active)
COc1ccc(-c2cc(C(=O)Nc3ccccc3O)c3ccccc3n2)cc1 | -7.68%
NS(=O)(=O)c1ccc(N=Nc2c(O)[nH]c3ccc(Br)cc23)cc1 | -10.5%
O=C(N/N=C/c1ccc2c(c1)OCO2)C(=O)N1CCCC1 | 38.1%
CCN(CC(=O)Nc1c(F)cccc1F)C(=O)C1CCC1 | -0.62%
Cc1nc2ccccc2c(=O)n1NC(=O)c1ccccc1 | -1.87%
CC(C)c1ccc(C2C(C#N)=C(N)Oc3c2oc(CO)cc3=O)cc1 (stereo not drawn) | 1.15%
O=C(NCCCn1ccnc1)c1cc2c(s1)CCCC2 | 46.3%
O=C(CCN1C(=O)c2ccccc2C1=O)NCCCn1ccnc1 | 6.16%
COc1ccc(-c2csc(NC(=O)COC(=O)Cc3ccc(Cl)cc3Cl)n2)cc1 | 34.2%
COc1cc(OC)c(N2CC(C(=O)Nc3cc(Cl)ccc3N3CCOCC3)CC2=O)cc1Cl (stereo not drawn) | -0.04%
COc1ccc(OC)c(-n2cc3c(=O)n(C)c(=O)n(C)c3c2)c1 | 64.9% (active)

SMILES | activation
O=c1[nH]n(-c2ccc([N+](=O)[O-])cc2)c(=O)c2ccccc12 | 1.45%
CC(NS(=O)(=O)c1ccccc1)c1n[nH]c(=S)n1-c1ccccc1 (stereo not drawn) | 2.32%
Cc1nn(-c2ccccc2)c(C)c1/C=N/NC(=O)CSc1nc2ccccc2c(=O)n1-c1ccccc1 | 1.64%
COc1ccc2sc(-c3ccccc3OC)c(-c3ccc(OCCN4CCCC4)cc3)c2c1 | 1.65%
CS(=O)(=O)c1ccc2nnn(OCC(=O)Nc3cccc(C#N)c3)c2c1 | 5.17%
COc1cccc(-c2cc(C(=O)N/N=C/c3ccc(OC)c(COC(C)=O)c3)c3ccccc3n2)c1 | 54.1% (active)
O=C(Nc1ccc(Cl)cn1)c1ccc2c(c1)OCCO2 | -5.76%
N#CCC(=O)NC(=O)NCC1CC1 | 3.61%
COc1cc(NC(=O)c2cc([N+](=O)[O-])ccc2Br)ccc1NC(=O)c1ccco1 | -4.72%
NS(=O)(=O)c1cccc(NC(=O)CN2CCCc3ccccc32)c1 | 3.96%
CNC(=O)c1ccc2nc(NC(C)=O)sc2c1 | 84.2% (active)
Nc1nonc1-c1noc(-c2ccc(Br)o2)n1 | 14.2%
O=C(/C=C(O)/C=C/c1ccc(O)cc1)/C=C/c1ccc(O)cc1 | -0.31%
Cc1cc(=O)oc2c1c(C)nn2-c1ccc(Cl)cc1 | 58% (active)
Cc1csc(=O)n1CC(=O)Nc1ccc(S(C)(=O)=O)cc1 | -1.77%
O=C(CC1Nc2ccccc2NC1=O)Nc1ccccc1 (stereo not drawn) | 101% (active)
CC(C)N1C(=S)SC(C)(C)C1n1oc(=O)n(-c2ccc(Cl)c(Cl)c2)c1=O (stereo not drawn) | 7.15%
O=c1c2c(nc3cc(-c4cccc(Cl)c4)[nH]n13)CCCC2 | 5.09%
CCN(CC(=O)Nc1ccccc1C(F)(F)F)C(=O)C1CCN(C(=O)Nc2ccccc2)CC1 | 0.13%
Cc1cc(C(=O)NNC(=O)CCC2CCCCC2)c(C)o1 | 1.65%
COc1ccc(/C=N/n2nnnc2N)cc1OC | 9.89%
Cc1ccc(Cl)cc1NC(=O)C1CCN(S(C)(=O)=O)CC1 | 7.96%
COc1ccc(-n2c(=S)[nH]c3sc4c(c3c2=O)CCc2ccccc2-4)cc1 | 8.98%
Cc1cc(Nc2ccc(N3CCOCC3)cc2)c2cccc(C)c2n1 | 8.99%
O=C(NCCc1ccccn1)c1nc(Cn2cc([N+](=O)[O-])cn2)no1 | 0.9%

SMILES | activation
Cc1cccc2cc(CN(Cc3nnnn3Cc3ccccc3)C3CCCC3)c(=O)[nH]c12 | 12.9%
COc1ccc2sc(-c3ccc(N(C)C)cc3)c(C#CCO)c2c1 | 64.8% (active)
CCOC(=O)c1c(C)[nH]c(C(=O)COc2ccc3c(c2)OCO3)c1C | 30.7%
O=C(Nc1ccc(Cl)cn1)c1cnn2cccnc12 | 129% (active)
Cc1csc(NC(=S)Nc2cccc(Cl)c2)n1 | 81.2% (active)
CC1=NN(C(=O)CCc2ccccc2O)C(O)(C(F)(F)F)C1 (stereo not drawn) | -1.07%
CCCOc1ccc(Cn2ccnc2)cc1[N+](=O)[O-] | 59.2% (active)
O=C(Nc1ccc2c(c1)OCCO2)C1CCCN(c2ncccn2)C1 (stereo not drawn) | 20.4%
CC(C)(C)OC(=O)C[C@@H]1C/C=C\C[C@@H](CC(=O)NCCO)C(=O)N[C@H](Cc2c[nH]c3ccccc23)COC1=O | 0.32%
S=C(NCCc1ccccc1)Nc1ccccc1 | 1.89%
Cc1ccc(C(=O)Nc2nc3ccc(Cl)cc3s2)o1 | -2.1%
O=c1c2ccccc2c(-c2ccccc2)nn1-c1ccccn1 | 0.2%
Cc1nc2ccccc2nc(=O)c1NNc1ccc([N+](=O)[O-])cc1 | 47.2% (active)
COCC(=O)Nc1c(C(=O)N2CCCC2)oc2ccccc12 | 74.5% (active)
Cc1ccc(N(C(=O)c2sc(C)nc2C)C(C(=O)NC(C)(C)C)c2ccncc2)cc1 (stereo not drawn) | -0.51%
O=C(O)CCCCCNc1ncnc2ccc(Br)cc12 | 4.84%
Cc1ccc(O)c(CCc2ccccc2)n1 | 21.5%
COc1ccc(S(=O)(=O)N2CCOCC2)cc1NC(=O)CSc1ncnc2ccccc12 | 13.1%
Cc1ccc(F)cc1NC(=O)N1CCCN(c2ccc(C(F)(F)F)cn2)CC1 | -3.14%
Cc1cc(NC(=O)CSc2nnc(-c3ccco3)n2N)no1 | 1.53%
Cn1c2ccccc2n2c(=O)c(=O)n(CC(=O)c3ccc(F)cc3)nc12 | 0.34%
CCCOc1ccccc1-c1nc(SCCC(=O)O)n[nH]1 | 10.6%
CC(C)C(C(=O)NCc1ccco1)N(CC1CCCO1)C(=O)CNS(=O)(=O)c1ccc(F)cc1 (stereo not drawn) | -0.85%
